Source: the supplement of paper PMC6555819

The sequences below were run on VDR:RXRa (NR concentration 270 nM, RXRa partner concentration 90 nM) (assay: PBM binding z-score (relative to random genomic background probes); higher = stronger binding; sequences stand for … in GC…GCGATTGACAGCGTAGAATGAAGG).
Method: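 Protein-binding microarray (Agilent 4x180K custom design, double-stranded 60-nt probes: 5' GC cap, 34-nt variable region, 24-nt constant primer region; full probe sequence given). Purified or IVT nuclear receptor:RXRα heterodimers (3:1 NR:RXRα, mostly 270:90 nM) or homodimers were incubated for 1 h in PBS with 2% milk and no ligand, then detected with Alexa488 antibodies. Fluorescence from o1-orientation probes (~5 replicates averaged) was converted to z-scores against 500 random hg19 background probes. Variable regions are seed direct-repeat (DR0–DR5) sites, all their single-nucleotide variants and half-site ablations.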

Sequence | PBM binding z-score
TCATATAGGTAAAAGGTGAAAGTAGGTGTGGTAA | 1.93
CCGACTGGGGCATAAGGTGACCATAAGCCAGCCC | -0.42
TCTTGTAGATCAACAGGAGGTTAAGAAGGATCGA | 0.575
ATACCACGGTGATCGTGAGGTCGTTGATACTAAC | 1.93
GCGACTGGGGCATGAGCAGGTTACCATAACTTAA | -0.262
CGAACTAGGTCATCCAGCACAGTGAATACATTGA | 2.34
TCTTGTAGATCAATGGTTAAGAAAGCCGAAGCCT | 0.403
CCTAGCAGGTCAATCTGGGTCACTCAAGGCTTGA | 4.94
ATCTCTAGGTAAACAAGTTCAGTGAATGCCGAAC | 4
TCATACAGGTAATACAGGTGAAAGTCGGCATCTA | 1.24
CCTACTCGGCCAAGGTCATTGATCAGTCAAAGCA | 3.51
CCTACTGGGCCATCAAGTCATTGATATCAACGTT | -0.0971
TGAATGATGTTATAAGATCAGGGAACGTTGCAAA | -0.175
ACTATTAGTTGACATAGGGCAACCGATACGACGC | 0.569
TATACAGGGTCAAAGGACAGAGTACGAATGTCGA | 4.6
ATATGTAGGTTATCGGGTCGTTCAGTTTGCGCAT | 3.89
ATACCAAGGAGATCGTGAGGTCGTTGATACTAAC | 1.44
AGAATAAGGTTATACGTAGATCAGGGAAGAAAGT | 1.04
CGTCCAAGGTCAGCAGGTAAGTGAAAGCGACGTG | 2.55
CCTACTGGACCAAAAAGGTCATTGATGCCGATAA | 4.77

Sequence | PBM binding z-score
CAGCCTAGGTCAGGTCCAGTATAGGAGGAACGTT | 0.304
ACTAGCAGGCGAAGTTTGGGTCACTCAAACAAAG | 0.191
TCTGCTAGGTGAGTTGGTCAGCTAACGAGCTGCC | -0.769
ACTAGCAGGACAAGGGTCACTCAAGATTAGTCCG | 3.05
CGTCCAAGGTCAATGCTAGGTGAGTGAAAGCATT | 3.69
ATCTCTAGGTAACTAAGTTCAGTGAATGCCGAAC | 4.26
GAATATAGGTAATACAAGGTGAAAGTCCGATTGT | 0.758
GCTAGCAGGCCATTTGGGTCATTCAATGACGGGC | 1.56
CCGACTGGGGCATAAGGTTACCCTAAGCCAGCCC | 0.27
TCGAGTAGGTAAGGGGCATTCAGAATGGCGTCGA | 0.0857
ACTAACAGGCCAAGTTTGGGTCACTCAAACAAAG | 0.973
TGAATGAGGTTAAAGATCAGGGAGCGTGGCGTCG | 1.74
CGAACGAGGGCATGAGTTGATAGAAAATGCCGAT | 1.29
GCTTGTAGATCAAGGTTAGGAAAGACTAAGCTAA | -0.45
GCATATAGGTAGTACAAGGTGAAAGTCCGATTGT | 0.154
ATCGAAAGGTCGAAGGTAAGTATACCCACCCGAA | 2.51
GCATATAGGTAATACAAGATGAAAGTCCGATTGT | -0.0142
CATACAGGGTCAACTAGGCCAGAGTAGGGACGGC | 5.1
CCTCGGAGGACAGAAGGTCAGAGCAGTCCGCTTT | 1.82
TCGAGTAGGTTACCAATGGAGCATTCAGCTTTCT | -0.303
